# Measured values reported in PubChem BioAssay (EPA / NIEHS).
# Records with an inconclusive call do not appear. Active and inactive are the calls of the source. The calls were made as follows: active = hit-call score of the fitted dose curve at least 0.9, where 1 is the maximum; inconclusive = response in the unintended direction; inactive = score below 0.9.
# Experiment: CCTE_Deisenroth_AIME_384WELL_CTox_Inactive: Cytotoxicity Assessment (CTOX) in CCTE's 384-well Estrogen Receptor Transactivation Assay without AIME metabolic competence (metabolism negative), Deisenroth Lab (AID 2284039);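 also: cell viability via live-cell protease substrate cleaved to fluorescent probe; cells exposed 24 h to medium preincubated 2 h with alginate-water beads without S9; loss of fluorescence signal means loss of viability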
# Experimental: CCTE_Deisenroth_AIME_384WELL (AIME metabolism assay) is a cell-based, single-readout assay that uses VM7Luc4E2, a human mammary gland/breast cell line, with measurements taken at 24 hour after chemical dosing in a 384-well plate.CCTE_Deisenroth_AIME_384WELL_CTox_Inactive is one of four assay components measured or calculated from the CCTE_Deisenroth_AIME_384WELL assay. It is designed to make measurements of a protease substrate, a type of viability indicator, as detected with substrate cleavage to a fluorescent probe in living cells.CCTE_Deisenroth_AIME_384WELL_CTox_Inactive is a component of the CCTE_Deisenroth_AIME_384WELL assay that measures the effect of retroftting the VM7Luc ERTA assay with the Alginate Immobolization of Metabolic Enzymes (AIME) metabolism method. AIME is optimized to impart phase I hepatic metabolism using phenobarbital/beta-naphthoflavone induced hepatic S9 from male Sprague Dawley rats. Parent chemicals are incubated for 2 hours in the AIME assay prior to transfer to the VM7Luc ERTA assay plate. […] This endpoint evaluates cytotoxicity in metabolism negative mode. Using a type of flourescent probe in VM7Luc cells, loss-of-signal activity can be used to understand loss of viability. This assay endpoint, CCTE_Deisenroth_AIME_384WELL_CTox_Inactive, was analyzed with bidirectional fitting in the ERTA assay.
# The AIME procedure consists of a preparative "pre-stamping" step using a barium chloride/poly-L-lysine (PLL) solution followed by "stamping" the lid in alginate-hepatic S9 (metabolism positive) or alginate-water (metabolism negative) to form microspheres. Once stamping is completed, the AIME lids are placed in duplicate microplates (metabolism positive or negative) containing chemical solutions and incubated for two hours to facilitate metabolic reactions. The conditioned medium, containing parent chemical or metabolites, is then transferred to the cell-based VM7Luc Estrogen Receptor Transactivation Assay (ERTA) for 24 hours. A typical experimental design tests a 10-point concentration series (0.002 - 200 uM) for 8 compounds (96-well format)1 or 32 compounds (384-well format)2 in single technical replicate. AIME assay controls include trans-stilbene (bioactivated control) and ethylparaben (bioinactivated control). ERTA assay plate controls include 17-beta estradiol (positive control) and DMSO (solvent control). Experiments typically comprise a minimum of four experimental replicates (n=4).
Structure (SMILES),outcome,AC50
Nc1c(Cl)c(Cl)nc(C(=O)O)c1Cl,inactive,–
COc1ccc(-c2ccccc2)cc1NNC(=O)OC(C)C,–,77.9 µM (active)
CCSC(=O)N1CCCCCC1,inactive,–
CS(=O)(=O)c1cc(C(F)(F)F)ccc1C(=O)c1cnoc1C1CC1,inactive,–
COP(=S)(OC)SCn1nnc2ccccc2c1=O,–,100 µM (active)
N#Cc1c(Cl)cccc1Cl,inactive,–
CCOP(=S)(OCC)Oc1nc(Cl)n(C(C)C)n1,inactive,–
CC1(C)C(C=C(Cl)Cl)C1C(=O)OC(C#N)c1cccc(Oc2ccccc2)c1 (stereo not given),–,2.33 µM (active)
CO/N=C(/C1=NOCCO1)c1ccccc1Oc1ncnc(Oc2ccccc2Cl)c1F,–,15.3 µM (active)
COc1cc(OC)nc(NC(=O)NS(=O)(=O)c2ncccc2OCC(F)(F)F)n1,inactive,–
COCc1cnc(C2=NC(C)(C(C)C)C(=O)N2)c(C(=O)O)c1 (stereo not given),inactive,–
COP(=S)(OC)Oc1ccc([N+](=O)[O-])c(C)c1,inactive,–
C=C(C)CN(CC)c1c([N+](=O)[O-])cc(C(F)(F)F)cc1[N+](=O)[O-],inactive,–
CCOc1nc(F)cc2nc(S(=O)(=O)Nc3c(Cl)cccc3Cl)nn12,–,146 µM (active)
CN=C=S,inactive,–
CC(C)=CC1C(C(=O)OCc2coc(Cc3ccccc3)c2)C1(C)C (stereo not given),inactive,–
COCC(C)N(C(=O)CCl)c1c(C)csc1C (stereo not given),inactive,–
CCCC(=NOCC)C1=C(O)CC(CC(C)SCC)CC1=O (stereo not given),inactive,–
CCCCC(O)(Cn1cncn1)c1ccc(Cl)cc1Cl (stereo not given),–,100 µM (active)
O=c1n(Cl)c(=O)n(Cl)c(=O)n1Cl,inactive,–
CCOC(=O)C(C)OC(=O)c1cc(Oc2ccc(C(F)(F)F)cc2Cl)ccc1[N+](=O)[O-] (stereo not given),–,100 µM (active)
COC(=O)NC(=S)Nc1ccccc1NC(=S)NC(=O)OC,inactive,–
COC(=O)N(C(=O)N1CO[C@@]2(C(=O)OC)Cc3cc(Cl)ccc3C2=N1)c1ccc(OC(F)(F)F)cc1,inactive,–
CC(C)Oc1cccc(NC(=O)c2ccccc2C(F)(F)F)c1,inactive,–
CC(C)N1C(=O)N(c2ccccc2)CSC1=NC(C)(C)C,inactive,–
